Hits are enriched below; roughly 7.5% of the tested compounds scored in any of these assays.
Giardia FBPA inh: blocks Giardia fructose-bisphosphate aldolase activity; Potency, µM (doses to about 59.6 µM), for inactives: top-dose activity, negative = inhibition, hits mostly inhibitors; A8B2U2; purified Giardia FBPA; actives 0.71% (n = 290,000); note: potency is the fitted concentration of half-maximal effect; nearly all actives have a fitted effect of over 55% in size
Target sequence (A8B2U2 whole entry, looked up): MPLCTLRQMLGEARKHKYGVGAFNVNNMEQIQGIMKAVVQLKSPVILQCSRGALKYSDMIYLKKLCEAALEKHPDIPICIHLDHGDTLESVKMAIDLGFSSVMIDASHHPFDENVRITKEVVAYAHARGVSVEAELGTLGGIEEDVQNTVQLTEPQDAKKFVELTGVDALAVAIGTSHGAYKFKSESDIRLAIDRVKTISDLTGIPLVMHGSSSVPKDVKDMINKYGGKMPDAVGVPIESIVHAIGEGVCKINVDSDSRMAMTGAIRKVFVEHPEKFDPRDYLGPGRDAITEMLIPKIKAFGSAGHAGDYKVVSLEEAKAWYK
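Giardia FBPA (40 nM reagent) was preincubated 10 min at RT with compound (up to 57.5 uM final), then substrate plus GAPDH/TPI/NAD/arsenate coupling system with diaphorase/resazurin was added; resorufin fluorescence (525/598 nm) was read after 20 min.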
HCV inh: inhibitors of hepatitis C virus infection; actives 3.4% (n = 340,000); AID 651820; Potency, µM (highest dose often 41.8 µM), for the others: top-dose activity change, negative = inhibition, usual class: inhibitors; Huh7.5.1 HCVcc-Cre infection, luciferase reporter, 44 h; note: potency is the fitted concentration of half-maximal effect
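Cells seeded at 1,000/well and cultured 4 h, then compounds added followed by HCVcc-Cre virus (~0.5 moi). After 44 h further culture, luciferase substrate was added, plates held 15 min at room temperature, and luminescence read for 15 sec.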
VACV mCherry inh: vaccinia inhibition (mCherry reporter); Vaccinia virus mCherry reporter infection, fluorescence; Potency, µM (top dose mostly 36.5 µM), without a hit: at the highest dose activity change, negative = inhibition, hits mostly inhibitors; actives 0.63% (n = 310,000); AID 720579; calls by dose curve; tested in A549 cells; note: potency is the fitted concentration of half-maximal effect; nearly all actives have a fitted effect of over 35% in size
HCMV antiviral: blocks human cytomegalovirus replication | HFF cells, HCMV-luciferase reporter, 72 h; active compounds read low | activity change, negative = inhibition, % at 57.5 µM | actives 4.5% (n = 410,000); in the data active = activity change below about -60%; inconclusive = no clear call, values can overlap the other calls; inactive = above about -39%
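Compounds were evaluated in HFFs infected with an HCMV luciferase reporter virus (MOI 1 PFU/cell). Luciferase in lysates collected 72 h post infection served as the replication measure.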
VACV Venus inh: inhibitors of vaccinia virus (Venus reporter); Vaccinia virus Venus reporter expression, fluorescence; actives 0.46% (n = 330,000); Potency, µM (highest dose often 36.5 µM), inactives show top-dose activity change, negative = inhibition, actives largely listed as inhibitors; AID 720580; calls by dose curve; tested in A549 cells; note: potency is the fitted concentration of half-maximal effect; nearly all actives have a fitted effect of over 30% in size
FMDV inh: blocks foot and mouth disease virus | Potency, µM (doses to about 57.9 µM), without a hit: at the highest dose activity change, negative = inhibition, most hits filed as inhibitors | actives 1.2% (n = 410,000) | FMDV antiviral cell-based qHTS; calls by dose curve; tested in HEK293T cells; note: read-out not given here; potency is the fitted concentration of half-maximal effect; nearly all actives have a fitted effect of over 45% in size
* = called active by the depositor; i = inactive; ? = inconclusive; . = not tested or not shown; [ ] = remark or other dose. Unless noted, calls come from the whole dose curve; as a rule, active = well fitted curve in the direction sought with a large enough effect; inconclusive = small, poorly fitted or top-dose-only effect, or another doubt; inactive = no such curve, though single readings can be large; an effect the other way counts as inactive or inconclusive. % is set by controls: 0 for no effect and ±100 for the full control effect.

SMILES	Giardia FBPA inh	HCV inh	VACV mCherry inh	HCMV antiviral	VACV Venus inh	FMDV inh
CCCCn1c(N)c(N(CC)C(=O)C2=NN(c3ccccc3)C(=O)CC2)c(=O)[nH]c1=O	.	-6%	-6%	-16	-2%	-14%
COC(=O)c1cc(=O)nc(NN=C2c3ccccc3-c3ccccc32)s1	.	.	-13%	-66*	-12%	-20%
COc1ccc(C2=NS(=O)(=O)N(C)C(C(=O)Nc3ccc4c(c3)OCO4)=C2)cc1OC	-6%	13µM*	-12%	9	-14%	?
O=C(N/N=C/c1c[nH]c2ccccc12)c1cc(-c2ccc(-c3ccccc3)cc2)n[nH]1	2%	-26%	.	-74*	.	?
CCCC1NC(=O)c2cc3ccccc3cc2-n2c1nc1cc(F)ccc1c2=O (stereo not given)	.	.	-7%	-9	?	?
COc1ccc(Br)cc1CN(C)C(=O)c1ccc2c(c1)NC(=O)C(C)S2 (stereo not given)	5%	14%	i	34	-5%	25%
CC1(C(=O)NS(=O)(=O)c2cccs2)CCN1C(=O)Cc1ccc(Cl)cc1Cl (stereo not given)	.	.	21%	5	3%	-16%
CN1C(=O)[C@@H]2C[C@@]3([C@@]45C[C@H]6C(=O)N(C)[C@@H](Cc7ccccc7)C(=O)N6[C@@H]4Nc4ccccc45)c4ccccc4N[C@H]3N2C(=O)[C@@H]1Cc1ccccc1	.	?	?	-68*	-18%	-12%
Cc1ccc(NC(=O)CCCN2C(=O)c3cccc4cccc(c34)C2=O)cc1	5%	?	i	-73*	-8%	?
COc1ccc(Cl)cc1C1CC(=O)Nc2cc3c(cc21)OCCO3 (stereo not given)	.	.	-13%[7.34 µM]	-92*	-27%[7.34 µM]	-1%
COc1ccc(NC(=O)C2CCN(c3cc(-c4ccccc4)nc4ncnn34)CC2)cc1OC	-5%	-16%	.	-89*	.	?
O=C(CC(Nc1ccccc1)c1ccccc1)C1CC1 (stereo not given)	3%	13%	i	2	1%	-6%
Cc1ccc(CSc2nc3ccccc3cc2C=O)cc1	-1%	?	.	-97*	?	?
O=C(NCc1ccc(OC(F)(F)F)cc1)C1CC(c2cccc(F)c2)=NO1 (stereo not given)	1%	10%	-17%	-3	?	-14%
CN(CCCNC(=O)c1cccn2c(=O)c3ccccc3nc12)Cc1ccccc1	-3%	11µM*	.	-19	.	?
CCOc1ccc(N(C)S(=O)(=O)c2ccc(-c3cc(C)no3)s2)cc1	.	10µM*	.	-31	.	?
O=C(Nc1cccc(S(=O)(=O)N2CCCCC2)c1)C1COc2ccccc2O1 (stereo not given)	.	10µM*	.	-10	.	-22%
Cc1c(C(=O)NCc2cccc([N+](=O)[O-])c2)sc(=O)n1Cc1cccc(F)c1	.	.	i	-61*	-11%	-8%
CC(C)[C@H](NC(=O)N1c2ccccc2NC(=O)[C@@H]1C(C)C)C(=O)N[C@@H](Cc1c[nH]c2ccccc12)C(=O)O	-1%	-15%	i	23	-13%	-7%
CCOCCOC(=O)c1ccc(NC(=O)/C=C/c2ccc(OC)c(OC)c2)cc1	.	.	-18%	-2	-6%	20µM*
Cc1ccc(N=Cc2ccc(N(C)C)cc2)cc1	-16%	-7%	.	37	3.5µM*	-14%
O=[N+]([O-])c1ccc(-c2nc(=S)c3c(o2)CCCC3)cc1	-6%	19%	i	-101*	-8%	-26%
O=S(=O)(NCc1ccco1)N1CCCCCC1	2%	2%	-13%	-62*	-1%	34%
CCC(C)Nc1nc(N)c([N+](=O)[O-])c(N2CCCCCC2)n1 (stereo not given)	3%	?	?	-36	-28%	?
C=CC(C)(C)c1[nH]c2ccccc2c1C1=C(O)C(=O)C(c2c[nH]c3c(CC=C(C)C)cccc23)=C(O)C1=O	14%	.	.	.	.	?
SMILES	Giardia FBPA inh	HCV inh	VACV mCherry inh	HCMV antiviral	VACV Venus inh	FMDV inh
Cc1cn2c(=O)c(C(=O)N3CCN(c4ccccc4Cl)CC3)cnc2s1	.	-1%	-19%	-38	-16%	-13%
CC(=O)Nc1ccc(/C=N/NC(=O)c2cc3ccccc3nc2C)cc1	1%	16%	-8%	-72*	-6%	-6%
CCOC(=O)C1(CC2CCCCO2)CCN(C(=O)Nc2ccccc2CC)CC1 (stereo not given)	5%	9%	.	-65*	.	-18%
COc1cccc(-c2cncnc2NCCc2c[nH]c3ccc(OC)cc23)c1	-28%	.	.	.	.	-11%
Cc1cccc(NC(=O)C2CCCN(S(=O)(=O)c3ccc4c(c3)CCCC(=O)N4)C2)c1 (stereo not given)	.	.	-2%	12	2%	?
Cc1ccc(/C=N/n2c(COc3ccccc3)n[nH]c2=S)o1	-1%	7%	.	-90*	.	-9%
COc1ccc(CCNc2ncnc3sc(C(=O)N4CCCCC4)c(C)c23)cc1OC	.	.	-23%	.	-20%	?
CCN(CC)CCCNC(=S)N(Cc1cccs1)Cc1cc2cc3c(cc2[nH]c1=O)OCCO3	0%	-7%	-2%	-104*	-13%	-3%
COc1cc(-c2noc(-c3ccccc3C(=O)NCc3ccco3)n2)cc(OC)c1OC	1%	11µM*	.	8	-10%	?
O=[N+]([O-])c1ccc(/C=N/NC(=S)Nc2ccccc2)o1	-15%	-10%	-12%	-26	0%	-4%
O=C(Cn1c(=O)cnc2ccccc21)Nc1cccc(S(=O)(=O)N2CCOCC2)c1	.	-3%	.	0	.	-12%
COc1ccc(N2CC(NC(=O)/C=C\c3ccc(OC)c(OC)c3)CC2=O)cc1 (stereo not given)	.	.	-17%	26	-14%	-8%
Cn1c(=O)n(Cc2ccccc2Cl)c(=O)c2c1nc1n2CCN1c1ccccc1	.	.	i	-34	-15%	-1%
CC1CCCCN1Cc1c(O)ccc2c(=O)c(-c3ccccc3Cl)c(C(F)(F)F)oc12 (stereo not given)	.	.	-5%	10	5%	0%
Fc1ccc(Nc2nc(-c3ccncc3)nc3ccccc23)cc1	4%	?	-7%	27	-12%	-14%
CC(=O)C(=Cc1cccc(C#N)c1)C(=O)c1ccccc1	.	.	10%	?	-11%	13µM*

Bioassay records (PubChem)
